The values that follow come from PubChem BioAssay.

Activity calls are given as the source filed them.

Experiment [1] in a line: small molecules captured by biotinylated probe aFSTL3 – biochemical, small-molecule microarray, fluorescence 635/667, stem cell growth factor project, primary screen (AID 1064).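 Note: measures binding of the biotinylated anti-FSTL3 antibody to printed compounds.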 Particulars: higher = more signal.
The nature of experiment [2]: binders from COS7 lysate, DM2A8 probe, primary screen, torsin A project, cell lysate, small-molecule microarray, fluorescence 635/667 (AID 1065). Particulars: higher = more signal, COS7 lysate expressing mutant human TOR1A.
Experiment [3] in a line: small molecules captured by biotinylated probe aFGF2 – biochemical, small-molecule microarray, fluorescence 635/667, stem cell growth factor project, primary screen (AID 1067).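 Note: measures binding of biotinylated aFGF2 protein to printed compounds on slides; z-score merges feature fluorescence and signal-to-noise across triplicate slides.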 The conditions noted are these: higher = more signal.
Experiment [4] can be described thus: small molecules captured by biotinylated probe aFGF10 – biochemical, small-molecule microarray, fluorescence 635/667, stem cell growth factor project, primary screen (AID 1071).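 Note: score merges 667 nm spot intensity and signal to noise from triplicate slides.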 The conditions noted are these: higher = more signal.
For experiment [5], the target named is Neurogenic locus notch homolog protein 2 (Homo sapiens) (UniProt Q04721). Briefly: small molecules binding Notch2 protein – biochemical, small-molecule microarray, 635 nm fluorescence, stem cell growth factors, primary screen (AID 1073). Particulars: higher = more signal.
Sequence of Neurogenic locus notch homolog protein 2 (Homo sapiens) (Q04721 whole entry, looked up, canonical isoform): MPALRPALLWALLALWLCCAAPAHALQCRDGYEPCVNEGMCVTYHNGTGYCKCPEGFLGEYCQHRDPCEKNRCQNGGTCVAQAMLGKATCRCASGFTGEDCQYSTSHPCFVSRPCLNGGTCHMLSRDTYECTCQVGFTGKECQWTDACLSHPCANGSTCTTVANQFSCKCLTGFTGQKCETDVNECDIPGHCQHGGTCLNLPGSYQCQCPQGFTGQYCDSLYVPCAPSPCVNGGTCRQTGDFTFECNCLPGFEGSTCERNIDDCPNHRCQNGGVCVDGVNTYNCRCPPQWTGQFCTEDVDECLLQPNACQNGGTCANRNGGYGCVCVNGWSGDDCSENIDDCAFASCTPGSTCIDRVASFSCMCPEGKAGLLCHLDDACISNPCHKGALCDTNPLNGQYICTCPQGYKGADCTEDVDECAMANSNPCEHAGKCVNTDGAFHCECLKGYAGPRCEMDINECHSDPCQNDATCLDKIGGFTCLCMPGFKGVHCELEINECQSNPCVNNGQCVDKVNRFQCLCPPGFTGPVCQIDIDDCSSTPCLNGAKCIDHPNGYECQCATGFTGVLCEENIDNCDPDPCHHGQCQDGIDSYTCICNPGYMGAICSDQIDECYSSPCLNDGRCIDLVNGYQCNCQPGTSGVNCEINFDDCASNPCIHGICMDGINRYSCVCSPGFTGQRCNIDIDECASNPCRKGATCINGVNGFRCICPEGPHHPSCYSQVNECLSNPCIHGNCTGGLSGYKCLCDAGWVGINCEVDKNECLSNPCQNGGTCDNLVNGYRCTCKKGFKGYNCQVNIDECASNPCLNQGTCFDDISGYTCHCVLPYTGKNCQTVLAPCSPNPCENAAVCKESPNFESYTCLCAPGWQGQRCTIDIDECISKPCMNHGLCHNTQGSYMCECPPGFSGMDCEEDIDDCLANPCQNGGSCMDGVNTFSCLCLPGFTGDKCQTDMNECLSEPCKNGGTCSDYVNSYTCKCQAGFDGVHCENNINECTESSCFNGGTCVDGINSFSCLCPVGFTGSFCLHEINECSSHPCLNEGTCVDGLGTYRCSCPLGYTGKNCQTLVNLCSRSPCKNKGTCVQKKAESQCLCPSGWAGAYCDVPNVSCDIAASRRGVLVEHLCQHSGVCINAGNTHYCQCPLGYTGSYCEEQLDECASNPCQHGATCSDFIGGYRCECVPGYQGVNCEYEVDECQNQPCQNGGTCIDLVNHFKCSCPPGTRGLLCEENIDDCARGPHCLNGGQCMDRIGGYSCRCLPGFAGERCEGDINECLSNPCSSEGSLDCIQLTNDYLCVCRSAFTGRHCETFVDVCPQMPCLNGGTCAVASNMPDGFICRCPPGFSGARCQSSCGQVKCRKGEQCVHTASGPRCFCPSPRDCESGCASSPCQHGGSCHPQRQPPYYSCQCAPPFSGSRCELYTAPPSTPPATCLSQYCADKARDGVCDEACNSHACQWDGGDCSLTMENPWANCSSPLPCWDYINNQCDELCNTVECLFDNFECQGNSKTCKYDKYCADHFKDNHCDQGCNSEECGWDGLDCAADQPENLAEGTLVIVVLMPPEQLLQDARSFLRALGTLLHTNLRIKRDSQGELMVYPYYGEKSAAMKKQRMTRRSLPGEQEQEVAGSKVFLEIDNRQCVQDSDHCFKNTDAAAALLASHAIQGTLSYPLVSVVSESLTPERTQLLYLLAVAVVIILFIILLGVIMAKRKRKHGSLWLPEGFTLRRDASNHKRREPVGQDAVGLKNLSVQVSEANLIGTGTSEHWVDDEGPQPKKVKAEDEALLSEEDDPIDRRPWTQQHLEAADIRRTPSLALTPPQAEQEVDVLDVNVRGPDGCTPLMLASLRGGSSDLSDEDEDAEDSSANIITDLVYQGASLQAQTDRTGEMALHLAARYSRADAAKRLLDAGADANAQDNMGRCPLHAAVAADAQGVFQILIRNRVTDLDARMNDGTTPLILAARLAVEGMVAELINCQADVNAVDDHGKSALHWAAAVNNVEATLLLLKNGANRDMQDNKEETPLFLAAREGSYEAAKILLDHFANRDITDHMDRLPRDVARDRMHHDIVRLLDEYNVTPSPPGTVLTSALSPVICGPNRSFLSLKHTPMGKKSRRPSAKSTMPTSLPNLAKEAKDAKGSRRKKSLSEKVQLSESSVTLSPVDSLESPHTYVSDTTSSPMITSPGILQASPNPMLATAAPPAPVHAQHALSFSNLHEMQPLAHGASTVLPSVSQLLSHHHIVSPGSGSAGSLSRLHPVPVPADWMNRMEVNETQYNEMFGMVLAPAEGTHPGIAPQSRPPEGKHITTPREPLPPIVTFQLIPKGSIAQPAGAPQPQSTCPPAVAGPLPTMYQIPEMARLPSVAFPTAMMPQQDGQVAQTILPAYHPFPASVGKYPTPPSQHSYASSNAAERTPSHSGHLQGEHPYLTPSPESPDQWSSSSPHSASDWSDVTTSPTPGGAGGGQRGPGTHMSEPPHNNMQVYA
The target in experiment [6] is Pro-neuregulin-1, membrane-bound isoform (Homo sapiens) (UniProt Q02297). The experiment can be described thus: small molecules binding neuregulin-1 protein – biochemical, small-molecule microarray, fluorescence 635/667, psychiatric disease protein project, primary screen (AID 1075).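 Note: score combines 667 nm spot fluorescence with signal to noise.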 The conditions noted are these: NRG1 binding, 635 nm fluorescence, higher = more signal.
Sequence of Pro-neuregulin-1, membrane-bound isoform (Homo sapiens) (Q02297 whole entry, looked up, canonical isoform): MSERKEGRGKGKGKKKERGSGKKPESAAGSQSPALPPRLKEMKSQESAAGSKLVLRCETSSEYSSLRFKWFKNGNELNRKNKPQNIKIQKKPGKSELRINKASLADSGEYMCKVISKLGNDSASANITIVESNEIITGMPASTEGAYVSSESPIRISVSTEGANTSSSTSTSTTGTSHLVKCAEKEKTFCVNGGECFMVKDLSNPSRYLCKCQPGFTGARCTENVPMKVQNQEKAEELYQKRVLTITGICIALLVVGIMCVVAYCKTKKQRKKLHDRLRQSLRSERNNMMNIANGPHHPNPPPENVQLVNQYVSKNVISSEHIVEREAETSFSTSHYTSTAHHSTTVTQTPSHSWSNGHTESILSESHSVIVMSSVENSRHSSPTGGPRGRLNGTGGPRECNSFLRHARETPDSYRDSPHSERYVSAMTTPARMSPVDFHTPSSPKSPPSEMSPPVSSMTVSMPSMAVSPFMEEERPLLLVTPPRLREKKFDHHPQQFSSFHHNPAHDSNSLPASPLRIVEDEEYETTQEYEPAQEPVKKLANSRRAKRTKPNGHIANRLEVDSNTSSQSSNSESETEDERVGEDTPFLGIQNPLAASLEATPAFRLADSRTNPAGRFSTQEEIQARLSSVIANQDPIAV

In experiment [7] the test system is Neuregulin-1 EGF-like domain. Briefly: small molecules binding NRG1 EGF domain – biochemical, small-molecule microarray, 635 nm fluorescence, primary screen (AID 1081).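 Note: binding of the protein to compounds printed on small-molecule microarray slides.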 Particulars: higher = more signal.
Experiment [8] can be described thus: FRG1 expression reporter modulators in myotubes – cell-based, C2C12 myotubes, firefly/Renilla luciferase, luminescence, FRG1 inhibition for FSHD, primary screen (AID 1084). The conditions noted are these: FRG1 promoter luciferase, higher = more signal, called active from +8 up or from −8 down.
Experiment [9] is described as follows: small molecules captured by biotinylated probe aFST – biochemical, small-molecule microarray, fluorescence 635/667, stem cell growth factor project, primary screen (AID 1086).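 Note: score merges 667 nm fluorescence with signal-to-noise of each printed compound spot.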 The conditions noted are these: higher = more signal.
Experiment [10] in a line: binders of probe aHhip on microarray, primary screen, stem cell growth factor project, biochemical, small-molecule microarray, fluorescence 635/667 (AID 1087).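 Note: score merges spot fluorescence at 667nm with spot signal to noise ratio.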 Particulars: higher = more signal.
The test system of experiment [11] is PRMT1 (protein arginine N-methyltransferase 1). The experiment can be described thus: small molecules binding arginine methyltransferase PRMT1 – biochemical, small-molecule microarray, 635 nm fluorescence, primary screen (AID 1088).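 Note: binding of Prmt1 protein to compounds spotted on small-molecule microarray slides.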 Particulars: higher = more signal.
The nature of experiment [12]: growth effects on S. cerevisiae YJM789 – YJM789 clinical isolate, OD600, 24 h, basal, primary screen (AID 1089).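 Note: growth of clinical yeast isolate S. cerevisiae YJM 789 seeded 1000 cells per well; test concentration not given here.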 Particulars: higher = more signal, called active from +8 up or from −8 down.
Experiment [13] can be described thus: S. pombe growth modifiers, basal conditions – strain 972, OD600, 24 h, no modulator, primary screen (AID 1090).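 Note: basal condition with compound alone and no growth modifier present; test concentration not given here.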 Particulars: S. pombe 972 growth, higher = more signal, called active from +8 up or from −8 down.
Experiment [14] in a line: budding yeast growth modifiers under rapamycin – strain BY4716, OD600, 96 h, primary screen (AID 1091). Note: test concentration not given here. The conditions noted are these: S. cerevisiae BY4716 + rapamycin, higher = more signal, called active from +8 up or from −8 down.
The target of experiment [15] is Torsin-1A-interacting protein 2 (Homo sapiens) (UniProt Q8NFQ8). The experiment can be described thus: small molecules binding lysate-expressed LULL1 – cell lysate, human LULL1 lysate, 635/667 nm fluorescence, primary screen (AID 1092).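 Note: probe is lysate of COS7 cells overexpressing human LULL1; score merges per-feature 667 nm fluorescence with signal-to-noise.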 The conditions noted are these: small-molecule microarray, hLULL1 lysate binding, 635 nm fluorescence; higher = more signal.
Sequence of Torsin-1A-interacting protein 2 (Homo sapiens) (Q8NFQ8 whole entry, looked up): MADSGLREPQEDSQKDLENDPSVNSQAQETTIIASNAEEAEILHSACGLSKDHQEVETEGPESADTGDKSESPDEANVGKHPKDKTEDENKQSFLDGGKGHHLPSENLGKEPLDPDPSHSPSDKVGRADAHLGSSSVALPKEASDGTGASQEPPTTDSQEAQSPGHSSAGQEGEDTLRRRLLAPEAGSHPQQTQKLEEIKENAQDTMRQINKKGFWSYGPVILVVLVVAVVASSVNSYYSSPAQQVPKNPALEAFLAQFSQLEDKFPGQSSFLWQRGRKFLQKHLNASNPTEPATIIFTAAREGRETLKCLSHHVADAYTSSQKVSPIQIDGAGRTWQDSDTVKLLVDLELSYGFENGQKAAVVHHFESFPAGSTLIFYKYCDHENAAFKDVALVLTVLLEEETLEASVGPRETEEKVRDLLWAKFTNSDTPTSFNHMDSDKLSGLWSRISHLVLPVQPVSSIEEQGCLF
Experiment [16] in a line: optical density change of DRC41 E. coli – strain DRC41, OD650, 24 h, E. coli filamentation project, primary screen (AID 1093).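 Note: MC1000 strain lacking acrAB efflux and sulA so SOS filamentation is blocked; test concentration not given here.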 Particulars: E. coli DRC41 growth, higher = more signal, called active from +8 up or from −8 down.
Experiment [17] can be described thus: probe aLefty2 binding to arrayed compounds – biochemical, biotinylated probe, 635/667 nm fluorescence, primary screen (AID 1094).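 Note: score merges spot fluorescence near 667 nm with spot signal-to-noise ratio.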 The conditions noted are these: small-molecule microarray, higher = more signal.
Experiment [18] relates to Noggin (protein binding on small-molecule microarray). The experiment can be described thus: small molecules binding Noggin protein – biochemical, 635/667 nm fluorescence, primary screen (AID 1095).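 Note: score merges 667 nm feature fluorescence with signal to noise over triplicate slides.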 Particulars: 635 nm fluorescence, higher = more signal.
Experiment [19] concerns the target Neurogenic locus notch homolog protein 3 (Homo sapiens) (UniProt Q9UM47). Briefly: small molecules binding NOTCH3 protein – biochemical, 635/667 nm fluorescence, primary screen (AID 1096). The conditions noted are these: small-molecule microarray, 635 nm fluorescence, higher = more signal.
Experiment [20] can be described thus: probe aEGFR binding to arrayed compounds – biochemical, biotinylated probe, 635/667 nm fluorescence, primary screen (AID 1097).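 Note: probe is a biotinylated anti-EGFR antibody binding compounds printed on slides; score combines fluorescence near 667 nm and signal to noise of each spot.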 Particulars: small-molecule microarray, higher = more signal.

Take `CC(C)C(=C=CC[C@H](O)c1ccc(OCCO)cc1)CCO`: the composite z-score in [1] is -0.0762; in experiment [2] it was 0.887; in [3], -0.1; in experiment [4], 0.904; in experiment [5] it was 0.255; in [6] it was 1.69. Moreover, the composite z-score in [7] is 0.895; in experiment [9], 0.326; in [10], -0.0994; in experiment [11] it was 1.55; in experiment [15] it was 2.22; in experiment [17], -0.0113. Further, the composite z-score is 1.37 in experiment [18], -0.0409 in experiment [19] and -0.12 in experiment [20]. Further, the z-score is 0.305 (inactive) in [8]; -1.83 (inactive) in [12]; -1.27 (inactive) in experiment [13]; -0.768 (inactive) in [14]; -0.327 (inactive) in experiment [16].
Regarding `COCCOC(=O)N1C(=O)[C@@]2(c3cc(C#CCCO)ccc31)[C@H](C(N)=O)[C@H]1C(=O)O[C@H](c3ccccc3)[C@H](c3ccccc3)N1[C@@H]2c1ccc(O)cc1`, the composite z-score in [1] was -0.025; in [2], -0.283; in experiment [3], -0.0145; in [4], 0.413; in experiment [5] it was -0.242; in experiment [6], 0.298. In addition, the composite z-score in [7] was 0.171; in experiment [9], -0.0464; in [10], -0.202; in [11], -0.101; in experiment [15], 0.877; in [17], -0.159. The composite z-score was -0.248 in [18], -0.589 in experiment [19] and -0.202 in experiment [20]. Also, the z-score is 0.663 (inactive) in experiment [8]; 0.0223 (inactive) in [12]; -0.0181 (inactive) in experiment [13]; -0.535 (inactive) in [14]; -0.844 (inactive) in experiment [16].
`C=C(COC)/C(=C/C[C@@H](OC(=O)c1ccncc1)c1ccc(CO)o1)c1cc(C(=O)OC)ccc1OC`: the composite z-score was -0.496 in experiment [1]; 0.699 in experiment [2]; -0.0451 in experiment [3]; 0.833 in experiment [4]; 1.38 in [5]; 0.97 in experiment [6]. Also, the composite z-score in experiment [7] is 1.26; in [9], 0.458; in [10] it was -0.0994; in [11], 1.53; in experiment [15], 2; in [17], -0.178. The composite z-score in experiment [18] stood at 1.68; in experiment [19] it was 1.07; in experiment [20] it was 0.0878. In addition, the z-score in [8] was -1.38 (inactive); in experiment [12], 0.102 (inactive); in experiment [13], -0.262 (inactive); in experiment [14], -0.127 (inactive); in experiment [16], 0.564 (inactive).
Take `COCCOC(=O)N1C(=O)[C@@]2(c3cc(C#CCC(C(=O)OC)C(=O)OC)ccc31)[C@H](C(=O)Nc1nc3ccccc3s1)[C@H]1C(=O)O[C@H](c3ccccc3)[C@H](c3ccccc3)N1[C@@H]2c1ccccc1OCCO`: the composite z-score in experiment [1] was 0.0949; in [2] it was 0.684; in experiment [3] it was 0.0821; in experiment [4], 0.807; in [5], 1.49; in [6] it was 1.48. The composite z-score in [7] was 1.24; in experiment [9] it was 0.0716; in experiment [10], 0.0873; in [11], 1.56; in experiment [15] it was 2.78; in experiment [17], -0.0171. The composite z-score came out at 0.133 in [18], 1.11 in experiment [19] and 0.0556 in [20]. Besides, the z-score is 2.19 (inactive) in experiment [8]; 2.48 (inactive) in [12]; 2.08 (inactive) in [13]; 3.23 (inactive) in experiment [14]; 0.374 (inactive) in [16].
